Source: PubChem (National Center for Advancing Translational Sciences (NCATS))
D3 antag = blocks the human D3 dopamine receptor. P35462. D3R cells, DiscoveRx beta-arrestin luminescence, antagonist mode; stronger effect = lower value. max response, negative = inhibition, %. 2.5% of 360,000 active. AID 652054; in the data active means max response below about -50%; inconclusive means no clear call, values can overlap the other calls
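Cells plated overnight at 1500 cells/well, then exposed to library compounds with dopamine controls for 90 minutes at 37 degrees C. DiscoveRx reagent added for 30–60 minutes at room temperature; luminescence read, quantitative HTS format.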
D1 ag = agonists of human D1 dopamine receptor; activation, % at 2 µM; AID 504660; HEK293 T-REx D1 cells, calcium flux, agonist mode; 1% of 360,000 active; in the data active means activation above about 30%
Target sequence (P21728 whole entry, looked up): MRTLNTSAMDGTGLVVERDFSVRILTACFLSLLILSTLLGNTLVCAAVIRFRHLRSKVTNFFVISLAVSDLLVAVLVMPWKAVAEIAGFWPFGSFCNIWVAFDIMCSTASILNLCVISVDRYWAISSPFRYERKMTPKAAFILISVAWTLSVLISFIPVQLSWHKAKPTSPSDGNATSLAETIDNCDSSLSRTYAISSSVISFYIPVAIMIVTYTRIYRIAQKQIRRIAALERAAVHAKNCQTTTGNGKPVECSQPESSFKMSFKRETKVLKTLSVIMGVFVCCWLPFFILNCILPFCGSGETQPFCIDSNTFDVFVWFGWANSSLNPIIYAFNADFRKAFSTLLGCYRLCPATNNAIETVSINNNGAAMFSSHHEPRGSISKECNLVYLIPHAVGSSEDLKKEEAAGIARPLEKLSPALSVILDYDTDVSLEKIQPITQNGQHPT
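Inducible HEK293 T-REx D1 cells, force-coupled to calcium signalling, were plated at 4000 cells/well with tetracycline and held overnight at 30 C. After no-wash calcium dye loading, compound-evoked calcium rise over 180 s flagged agonists.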
D3 ag = agonists of human D3 dopamine receptor; D3R DiscoveRx beta-arrestin cells, luminescence, 90 min; max activation, %; 0.58% of 410,000 active; in the data active means max activation above about 30%
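Cells at 1500/well, incubated overnight, then treated with pinned compounds (dopamine as control) for 90 min at 37 degrees C. DiscoveRx reagent added for 30 - 60 minutes at room temperature; luminescence read.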
D1 antag = blocks dopamine activation of the human D1 receptor. 3.2% of 360,000 active. activity change, negative = inhibition, % at 10 µM. HEK293 TREx D1 cells, calcium flux, dopamine EC80; stronger effect = lower value; in the data active means activity change below about -30%
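Calcium flux readout: force-coupled, inducible Hek293 Trex D1 line, cells induced overnight at 30 C with tetracycline, dye-loaded 30–90 min at RT. Antagonism scored against EC80 dopamine challenge given 180 s after compound.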
D1 PAM = human D1 dopamine receptor positive modulation | P21728 | HEK293 TREx D1 cells, calcium flux, dopamine EC20 potentiation | potentiation, % at 10 µM | 0.036% of 360,000 active | AID 504651; in the data active means potentiation above about 30%
A number is an active result; - = inactive; ? = inconclusive; . = no result shown. This is a sample that favours compounds with a hit; in the whole collection about 6% have one here.

SMILES	D3 antag	D1 ag	D3 ag	D1 antag	D1 PAM
CCc1ccc(S(=O)(=O)NCCc2csc(C)n2)s1	-	-	-	-37	-
CCOc1c(Br)cc(C2CC(=O)Nc3cc4c(cc32)OCO4)cc1OC (configuration not stated)	.	-	-	-	-
c1ccc2c(c1)OCCOCCOCCOCCOCCOc1ccccc1OCCOCCOCCO2	-	-	-	-36	-
COc1ccc(N2Cc3cccc(C(=O)Nc4cccc(F)c4)c3C2=O)cc1	.	-	-	-	-
CC(C)(C)c1ccc(S(=O)(=O)N(CCCN2CCOCC2)Cc2cccs2)cc1	-67	-	-	-33	-
Cc1cc2oc(=O)cc(CN3CCC(C)CC3)c2cc1Cl	-52	-	-	-	-
Cc1c(C(=O)NCCc2ccc(Cl)cc2)sc2nc3n(c(=O)c12)CCC3	-	-	-	-	-
COc1c(Cl)cc(C(=O)Nc2ccccc2-c2ccccc2)cc1Cl	-	-	-	-31	-
OC(COC(c1ccc(Cl)cc1)c1ccc(Cl)cc1)CN1CCc2ccccc2C1 (configuration not stated)	-56	-	-	-	-
CCOC(=O)C1=CC[C@]2(C)c3c(c4ccccc4n3C)C(=O)C1N2C	-	-	-	-45	-
Cc1cc(/C=N/NC(=O)c2ccc(O)cc2)c(C)n1C1CC1	-54	-	-	-	-
CC(=O)NCC1CCCN(Cc2cn(-c3ccccc3)nc2-c2ccc3c(c2)OCO3)C1 (configuration not stated)	-	-	-	-	-
Cc1[nH]c2ccccc2c1C(=O)C(=O)N1CC=C(c2ccccc2)CC1	-	-	-	-37.4	-
O=C(NCC(O)c1ccccc1)c1ccc(Cl)c(S(=O)(=O)N2CCCC2)c1 (configuration not stated)	-	-	-	-31	-
NC(=O)NC(=O)COC(=O)c1cccnc1Nc1ccccc1F	-	-	-	-	-
O=C(/C=C/NNC(=O)c1ccccc1)c1ccc(Br)cc1	-77.0	-	-	-	-
Cc1nn2cc(-c3ccc(OC(C)C)cc3)nc2s1	.	-	-	-	-
O=C(O)C1CCCCC1C(=O)Nc1ccccc1Cl (configuration not stated)	-	-	-	-	-
CN(CC(=O)Nc1cccc(F)c1)C(=O)c1cccc(S(=O)(=O)N2CCN(c3ccccc3)CC2)c1	-	-	-	-	-
CCc1ccc(NC(=O)Nc2ccccc2OCc2cc(=O)n3ccccc3n2)cc1	.	-	-	-	-
CCC(C(=O)Nc1ccccc1C(=O)OC)n1nc(C)c2c(C)n(-c3ccc(C)cc3)nc2c1=O (configuration not stated)	.	-	-	-	-
CCOC(=O)c1cc2c(n(-c3ccc(Cl)cc3)c1=O)CCCC2=O	-	-	-	-30.4	-
COc1ccc(CCNC(=O)c2ccc(Cl)c(S(=O)(=O)N(C)c3ccccc3)c2)cc1	-	-	-	-31	-
CC1(C(=O)Nc2cnc3ccccc3c2)CCN1C(=O)CCc1ccccc1 (configuration not stated)	-	.	54	.	.
Cc1ccc([C@@H]2CC=C(C(=O)O)[C@H](c3ccc(C(C)(C)C)cc3)N2S(=O)(=O)c2ccc(C)cc2)cc1	-	.	30.2	.	.
SMILES	D3 antag	D1 ag	D3 ag	D1 antag	D1 PAM
CC1CC(N(C(=O)c2ccco2)c2ccccc2)c2ccccc2N1C(=O)c1ccco1 (configuration not stated)	-	-	-	-	-
Cc1ccc(Cl)cc1N1CCN(C(=S)NCc2ccco2)CC1	-	-	-	.	-
CC1(C)CC(Nc2ccc(C(F)(F)F)cc2[N+](=O)[O-])CC(C)(C)N1	-	-	-	-	.
COc1ccccc1CNc1nc(NC(C)C)nc2cc(-c3ccccc3)sc12	-63.9	.	-	.	.
CN(C)c1ccc(CNC(=O)C2CCN(S(=O)(=O)c3ccc4[nH]c(=O)ccc4c3)CC2)cc1	.	-	-	-40.7	-
CC(C)c1ccc(NC(=O)CCNC(=O)Cn2ccc3ccccc3c2=O)cc1	-	-	-	-	-
COc1ccc(C(=O)NN/C=C/C(=O)c2ccc(Br)cc2)cc1	-	.	-	.	.
CCOc1ccc(NC(=O)c2ccc(NC(=O)c3cn4c5c(c(N6CCN(C)CC6)c(F)cc5c3=O)OCC4C)cc2)cc1 (configuration not stated)	-	-	-	-	-
Cc1cccn2c(=O)nc(SCC(=O)N3CCC(Cc4ccccc4)CC3)nc12	-58.5	-	-	-	-
COc1ccc(/C=N/NC(=O)CCn2c3ccccc3c3ccccc32)cc1OC	-	-	-	-	-
C=Cc1ccc(Cn2c(=O)n(-c3cccc(C)c3)c(=O)c3c2c2cc(C)ccc2n3C)cc1	.	-	-	-	-
CCCCCCCCCCOC(=O)C[N+](C)(C)C/C=C(/C)Cl	-	54.8	-	-	-
Cc1ccc(/C=C/C(=O)N2CCN(c3ncccn3)CC2)o1	-	-	-	-42.8	-
CCCCCn1c(=O)[nH]c2cc(C(=O)NCc3ccc(C)cc3)ccc2c1=O	.	-	-	-	-
CCOc1cc(S(=O)(=O)n2ccc(C)n2)ccc1Br	-	-	-	-36.9	-
Cc1c(C)c2cc3c(c(C)c2oc1=O)OCN(CCc1ccccc1)C3	.	-	-	-	-
C=CCn1c(SC(C)CC)nc(O)cc1=O (configuration not stated)	-	140	-	-	-
CCOc1ccc(-c2noc(CSc3nnc(Cc4ccccc4)n3-c3cccc(C)c3)n2)cc1	.	38	-	-	-
CCn1c(=O)c(-c2nc3ccccc3[nH]2)c(O)c2ccccc21	-86	-	-	-	-
O=C1c2ccccc2C(=O)c2c1ccc1c(=O)n(-c3ccccc3)[nH]c21	-	-	-	-	-
COC(=O)C1=C(C)N(Cc2ccccc2)C(=NCC(C)C)N[C@H]1c1cccc(C(F)(F)F)c1	-	.	-	.	.
Cn1c(C=O)c(C#Cc2ccccc2)c2ccccc21	-	-	39	.	-
Cc1ccccc1Nc1nc(C#N)nc(NC2CCCC2)n1	.	-	.	-	-
Cc1ccc(CN=c2c([N+](=O)[O-])nn(-c3cccc(Cl)c3)n2O)cc1	-	-	-	-34	-
Cn1cc(/C=C2\SC(=S)N(NC(=O)c3ccccc3Cl)C2=O)c2ccccc21	-	-	-	-	-
O=C(/C=C/c1ccc(OCCCF)cc1)NCc1ccc(Cl)cc1	-70.3	-	-	-	-
